Test results reported in PubChem BioAssay (NCI).
Values joined by “and” are separate entries in the source; they are usually repeats but may differ in a detail not shown here. Equal values may be shown once. This is part of a sample that, as a whole, favours compounds with a hit. Of some 83,000 tested, about 20% had one in any assay.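 Results are percent growth after 48 hours of single-concentration exposure. 100 means growth as in untreated cells, lower positive values show inhibition; negative values down to -100 show cell death.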 Active and inactive are the calls of the source. The calls were made as follows: active = growth percent below 10; inactive = the rest.

How the values were obtained:
Test in all cases: NCI-60 one-dose screen, 48 h (100 = growth as untreated, 0 = no growth, -100 = all killed)
[1] = system: RPMI-8226 leukemia; settings: 10 µM unless noted
[2] = system: OVCAR-8 ovarian; settings: 10 µM unless noted
[3] = system: OVCAR-5 ovarian; settings: 10 µM unless noted
[4] = system: OVCAR-4 ovarian; settings: 10 µM unless noted
[5] = system: SK-OV-3 ovarian; settings: 10 µM unless noted
[6] = system: IGROV1 ovarian; settings: 10 µM unless noted
[7] = system: OVCAR-3 ovarian; settings: 10 µM unless noted
[8] = system: HS 578T breast; settings: 10 µM unless noted
[9] = system: NCI/ADR-RES ovarian; settings: 10 µM unless noted
[10] = system: T-47D breast; settings: 10 µM unless noted
[11] = system: BT-549 breast; settings: 10 µM unless noted
[12] = system: MDA-MB-435 melanoma; settings: 10 µM unless noted
[13] = system: MCF7 breast; settings: 10 µM
[14] = system: HCT-116 colon; settings: 10 µM unless noted
[15] = system: HCC-2998 colon; settings: 10 µM unless noted
[16] = system: KM12 colon; settings: 10 µM unless noted
[17] = system: SR leukemia; settings: 10 µM unless noted
[18] = system: SW-620 colon; settings: 10 µM unless noted

Measured: growth

CN(Cc1cnc2nc(N)nc(N)c2n1)c1ccc(C(=O)NC(CCC(=O)O)C(=O)O)cc1 (stereo not drawn)
inactive: [1] 37.3% | [2] 24% | [3] 44.9% | [4] 61.3% | [5] 59.3% | [6] 31.2% | [7] 37.8% | [8] 76.6% | [9] 26.7% | [10] 67.6% | [11] 48.4% | [12] 30.6% | [13] 24.3% | [14] 20.6% | [15] 27.7% | [16] 32.4%

CN(C)c1ccc(C(=C2C=CC(=[N+](C)C)C=C2)c2ccc(N(C)C)cc2)cc1 (tested in a mixture with another compound)
active: [2] -23.2% | [3] -66.9% | [4] -40.1% | [5] -81.1% | [6] -63.8% | [7] -93.5% | [8] -1.97% | [9] -4.74% | [10] -92.4% | [13] -92.3% | [14] -76% | [15] -80.3% | [16] -95.3%

OC(CNc1ccnc2cc(Cl)ccc12)CNc1ccnc2cc(Cl)ccc12
inactive: [2] 52.5% | [3] 79.5% | [4] 48% | [6] 87.6% | [7] 43.6% | [8] 89% | [9] 106% | [11] 85.2% | [13] 18.5% | [15] 46.1% | [16] 44.5%
active: [17] 2.51% | [10] 9.13% | [12] -43.6% | [18] -31.2% | [14] 5.7%

CCCCCCCCCCCCCCCC[N+](C)(CCO)Cc1cnc[nH]1 (stereo not drawn)
active: [2] -4.26% | [3] -13.7% | [4] -1.06% | [5] -21% | [6] -54.5% | [8] -19.4% | [12] -43.8% | [13] -18.4% | [14] -51% | [15] -70.5% | [16] -97.7%
inactive: [9] 94.5% | [10] 16.5%

CCCCCCC(C)c1ccccc1O (stereo not drawn) (tested in a mixture with another compound)
inactive: [1] 95.6% | [2] 110% | [3] 104% | [6] 111% | [7] 111% | [8] 101% | [9] 98.6% | [10] 94.8% | [11] 108% | [18] 103% | [13] 116% | [14] 111% | [15] 103% | [16] 107%

NC(=S)N/N=C/c1ccc(Cl)s1
inactive: [17] 95.6% | [2] 106% | [3] 111% | [4] 109% | [6] 106% | [7] 105% | [8] 103% | [9] 108% | [10] 89.8% | [11] 112% | [12] 104% | [13] 104% | [14] 93.4% | [15] 111% | [16] 101%

O=C1N[C@H]2[C@H](CS[C@H]2CCCCC(=O)N(CCP(c2ccccc2)c2ccccc2)CCP(c2ccccc2)c2ccccc2)N1
active: [6] -47.4%
inactive: [17] 102% | [2] 95.1% | [3] 95.2% | [4] 87.9% | [8] 84.4% | [9] 101% | [10] 74.8% | [11] 96.9% | [12] 96.1% | [13] 20.9% | [14] 35.5% | [15] 88.9% | [16] 59.9%

CC1SC(=S)N(c2ccc(Cl)cc2)C1=O (stereo not drawn)
inactive: [1] 94.8% and 79.6% | [2] 101% | [3] 91.3% and 89.6% | [4] 97.5% and 91.3% | [5] 117% and 99.4% | [6] 128% and 92.5% | [7] 93.3% and 97.7% | [8] 161% and 132% | [9] 103% | [10] 73.9% and 62.8% | [11] 106% and 86.2% | [12] 106% and 99.8% | [18] 109% and 113% | [13] 96.9% and 79.9% | [14] 100% and 93.4% | [15] 90.7% | [16] 94.6% and 108%

Cn1c2ccccc2c2nnc(N/N=C/c3ccccn3)nc21
active: [17] 8.61% | [6] 4.97% | [9] 6.51% | [11] -24.2%
inactive: [3] 40.6% | [4] 24.4% | [7] 23.5% | [8] 53.7% | [10] 19.2% | [12] 19.1% | [18] 31.3% | [13] 13.3% | [14] 14.4% | [15] 34.5% | [16] 23%
